CBFb-RUNX1 inh – CBF-beta/RUNX1 interaction disruption; AID 1477; Q01196+Q13951; Potency, µM (series often up to 59.8 µM), without a hit: top-dose activity, negative = inhibition, hits mostly inhibitors; AlphaScreen CBFb-His/RUNX1-biotin binding, biochemical; 230,000 tested, under 10 active; also: % of control where 0% means no effect
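Bead-based AlphaScreen assay; binding partners His-tagged CBF-beta and biotinylated RUNX1 at 30 nM each. Compound exposure 15 min after a 20-min protein preincubation; bead step 90 min; all steps at room temperature.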
D3 ag – activates the human D3 dopamine receptor. P35462. D3R DiscoveRx beta-arrestin cells, luminescence, 90 min. max activation, %. 410,000 compounds, 0.58% hits. AID 652048; in the data active = max activation above about 30%; also: 0% is about no effect
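Cells at 1500/well, incubated overnight, then treated with pinned compounds (dopamine as control) for 90 min at 37 degrees C. DiscoveRx reagent added for 30 - 60 minutes at room temperature; luminescence read.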
D3 antag – blocks the human D3 dopamine receptor | max response, negative = inhibition, % | P35462 | D3R cells, DiscoveRx beta-arrestin luminescence, antagonist mode; stronger effect = lower value | 360,000 compounds, 2.5% hits; in the data active = max response below about -50%; inconclusive = no clear call, values can overlap the other calls; also: % is scaled to controls: 0 for no effect and ±100 for the full control effect
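Cells expressing the human receptor were seeded at 1500 cells/well, incubated overnight at 37 degrees C in 5% CO2, then exposed to library compounds with dopamine controls for 90 minutes at 37 degrees C before luminescent detection.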
Integrin act MD – activators of alpha7 integrin expression for muscular dystrophy; alpha7betagal myoblasts, beta-gal FDG fluorescence, 48 h; Potency, µM (top dose mostly 38.3 µM), without a hit: at the top dose activation, actives largely listed as activators; AID 624291; 350,000 compounds, 0.064% hits;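 also: potency is read from the fitted curve at half-maximal effect; 100% = response of the positive control SU9516; nearly all actives have a fitted effect of over 60% in size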
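alpha7betagal+/- myoblasts (passage 13, 250/well) treated 48 h at 37C with compounds at 1:260 dilution of DMSO stock. Lysed, then beta-galactosidase activity read as FDG fluorescence (ex 480/em 540) after 30 min, with pre-read for autofluorescence.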
PTHR1 ag – activates the human parathyroid hormone receptor PTHR1. Potency, µM (doses to about 115 µM), for the others: at the highest dose activation, hits mostly activators. HEK293 GP2 PTHR1 cells, GloSensor cAMP luminescence, 1 h. Q03431. 410,000 compounds, 0.075% hits. AID 743266; also: potency is read from the fitted curve at half-maximal effect; nearly all actives have a fitted effect of over 55% in size
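HEK-293-derived GP2 cells expressing PTHR1 and a GloSensor cAMP reporter, 3,000/well, plated overnight, given luciferin plus IBMX (each 0.5 mM as added) for 1 h at 37 °C, then compound for 1 h at 37 °C. Luminescence was read after 15 min at room temperature.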
MBNL1-CUG inh – MBNL1-poly(CUG) RNA binding inhibition | Q9NR56 | TR-FRET MBNL1-His/biotin-(CUG)12 binding, 665/545 ratio | Potency, µM (titrated, usually from 57.5 µM), for inactives: at the highest dose activity change, negative = inhibition, most hits filed as inhibitors | 280,000 compounds, 0.036% hits; active = well fitted inhibition curve with a large enough effect in the signal ratio, with a control signal flat, not every such curve was filed as active; inconclusive = small, poorly fitted or top-dose-only effect, or effect the other way, or a change in a side signal; inactive = no such curve, though single readings can be large or run the other way; the % refers to the signal ratio; also: potency is read from the fitted curve at half-maximal effect; % is scaled to controls: 0 for no effect and ±100 for the full control effect
Target sequence (Q9NR56 whole entry, looked up): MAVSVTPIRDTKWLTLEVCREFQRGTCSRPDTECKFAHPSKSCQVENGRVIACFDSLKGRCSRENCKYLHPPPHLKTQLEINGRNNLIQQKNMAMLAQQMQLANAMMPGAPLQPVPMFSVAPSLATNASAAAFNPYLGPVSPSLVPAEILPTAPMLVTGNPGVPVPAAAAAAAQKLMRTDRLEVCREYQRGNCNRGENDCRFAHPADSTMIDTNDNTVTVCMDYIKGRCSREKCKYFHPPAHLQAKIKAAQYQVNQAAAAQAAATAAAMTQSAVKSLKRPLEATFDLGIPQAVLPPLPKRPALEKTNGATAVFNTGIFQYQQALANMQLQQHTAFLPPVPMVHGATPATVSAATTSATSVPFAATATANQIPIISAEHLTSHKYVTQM
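TR-FRET readout: Ex 340 nm, 665/545 nm emission ratio, normalized to buffer-only (basal) and MBNL1-(CUG)12 controls. Complex of MBNL1-His with Biotin-(CUG)12, compounds 92 nM–58 uM, incubated 60 min at room temperature.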
An asterisk follows results filed as active; i = inactive; ? = inconclusive; . = no result given; ! = a repeat was not active; [ ] = dose if it differs, or a comment. A selection: hits, their analogues and other compounds. The true share with any hit is near 2.8%. Unless noted, calls follow the shape of the dose curve; as a rule, active = well fitted curve in the direction sought with a large enough effect; inconclusive = small, poorly fitted or top-dose-only effect, or another doubt; inactive = no such curve, though single readings can be large; an effect the other way counts as inactive or inconclusive.

SMILES	CBFb-RUNX1 inh	D3 ag	D3 antag	Integrin act MD	PTHR1 ag	MBNL1-CUG inh
COc1cc(/C=C(/C(=O)c2cccs2)c2nc3ccccc3[nH]2)cc(OC)c1O	0.5%	-9.2	-99.9*	-65.4%	-27.6%[57.5 µM]	-1.5%
CC1=CC(C)(C(Cl)(Cl)Cl)C(C)=CC1=NO (stereo not drawn)	.	-10.2	-55.1*	6.2%	-18.0%	.
c1ccc(CN2CCCC3(CCCN(Cc4nc(COc5ccccc5)no4)C3)C2)cc1 (stereo not drawn)	19.0%	-10.1	-16.1	-13.1%	-10.3%	-10.3%
Cc1nn(C)c(=S)n1-c1ccc(Cl)cc1	6.5%	0.3	-51.9*	3.1%	-16.1%	-13.8%
Clc1ccc(N=c2ssnc2Cl)cc1	?	0.9	40.9	-3.9%	-75.7%[57.5 µM]	?
CCc1nc2ccc(C(=O)NCCCn3ccnc3)cn2c1N(C)Cc1cc2ccccc2s1	.	3.1	16.9	.	i	.
COC(C[C@H](O)C[C@@H](O)COCc1ccccc1)OC	7.4%	-3.1	-106.9*	0.0%	-12.7%	-6.7%
O=C1NC(=S)N/C1=C/c1cc([N+](=O)[O-])ccc1O	-3.2%	-4.8	-106.5*	11.8%	11.3%	?
Cc1nn2c(N3CCN(c4ccccn4)CC3)cc(C(C)C)nc2c1-c1ccccc1	4.1%	0.0	-55.9*	-6.3%	-5.8%	-4.2%
CN(C)CCC=C1c2ccccc2C=Cc2ccccc21	4.4%	-94.5	-119.8*	.	-7.9%	.
COc1ccc(Br)cc1/C=N/NC(=O)CNC(=O)/C=C/c1ccccc1	4.4%	-11.2	-67.1*	-20.2%	i	-0.1%
O=C(NNc1ncc(C(F)(F)F)cc1Cl)c1ccc(Cl)c(Cl)c1	0.8%	18.2	2.2	-14.5%	-37.6%	0.0%
CCOc1ccc(NC(=O)CNC(=O)c2ccc(OC)c(OC)c2)cc1	-2.3%	-11.3	-54.0*	3.5%	i	-5.2%
Cc1cc(OCCn2cnc3ccccc3c2=O)cc(C(C)C)c1	5.0%	3.4	-24.7	-21.0%	-24.0%	-10.9%
C=CCNC(=O)/C(C#N)=C/c1c(N2CCN(c3cccc(Cl)c3)CC2)nc2c(C)cccn2c1=O	.	-33.4	-58.6*	-1.1%	-1.6%	-3.7%
O=C(O)c1ccc(-n2c(=O)c3ccccc3c3ccccc3c2=O)cc1	2.1%	9.4	-19.8	-14.9%	-36.7%	-18.9%
COc1cccc(-c2sc3ccc(OC)cc3c2-c2ccc(OCCN(C)C)cc2)c1	.	-17.3	-78.6*	-2.0%	5.3%	.
COc1cc2[nH]c(=O)n(Cc3ccc(C(=O)NCc4ccccc4)cc3)c(=O)c2cc1OC	.	5.2	.	.	-18.5%	.
O=C(NC1(Cc2ccccc2)CCN(CCCc2ccccc2)C1=O)c1ccccc1 (stereo not drawn)	.	25.2	11.3	-45.1%	-3.2%	.
Cc1ccc(Cl)cc1N1CCN(C(=O)c2cc(S(=O)(=O)N3CCCC3)cn2C)CC1	.	-6.2	.	.	-19.5%	.
CCNC(=S)NC1CC2CCC(C1)N2Cc1ccccc1 (stereo not drawn)	-0.7%	-31.6	-76.3*	5.3%	i	-6.4%
Cc1oc(-c2ccc(Cl)cc2)cc1C(=O)O	2.8%	11.0	-2.2	-13.9%	-0.6%	-11.1%
O=C1c2ccccc2C(=O)N1CCc1c(-c2[nH]c3ccccc3c2CCN2C(=O)c3ccccc3C2=O)[nH]c2ccccc12	.	9.1	15.4	-12.9%	13.0%	.
CC(=O)N1CCN(Cc2cc(=O)oc3cc(C)c(C)cc23)CC1	.	-4.2	-80.0*	.	-13.6%	.
COc1ccc(N2CCN(CC(O)COc3ccc(C(C)C)c(C)c3)CC2)cc1 (stereo not drawn)	.	-8.0	.	.	-20.5%	.
SMILES	CBFb-RUNX1 inh	D3 ag	D3 antag	Integrin act MD	PTHR1 ag	MBNL1-CUG inh
CC(C)C[C@@H](CSc1ccc(Br)cc1)N1CCN(CCc2ccccc2)CCC1=O	8.6%	-20.1	?	-11.2%	-60.8%	0.9%
CCOC(=O)CSc1nc2cc(OC)ccc2cc1C#N	12.5%	-4.3	9.9	-12.9%	-4.3%	185.8%
CCC(=O)N1CCc2cc(CNC(=O)c3ccc(OC)cc3)ccc21	.	-8.5	.	.	i	.
CC(C)CC1Nc2ncnc(N3CCN(c4ccccc4)CC3)c2N(Cc2ccccc2)C1=O (stereo not drawn)	.	-12.3	-78.3*!	3.3%	-18.7%	.
Cc1ccc(S(=O)(=O)N2[C@@H](CO)CO[C@H]2CC(=O)c2ccc(F)cc2)cc1	.	-0.3	4.1	.	-48.0%	.
CSc1ccc(CN(C)CC(=O)Nc2ccc(C)cc2Br)cc1	?	-35.2	-55.6*	27.8%	i	?
OCC1(Cc2ccc(Cl)cc2)CCN(CCCc2ccccc2)CC1	1.1%	6.6	-65.1*	-53.9%	-12.8%	2.9%
CCCCc1c(-c2ccccc2OC)ncn1Cc1cccc(-c2ccccc2)c1	.	-20.7	-108.1*	.	-36.4%	.
O=c1c(-c2ccco2)nc2ccccc2n1C(c1ccccc1)c1nc2ccccc2[nH]1 (stereo not drawn)	.	-16.5	?	.	-18.4%	.
Cc1cc(NC(c2nnc(-c3ccccc3)o2)c2ccccc2F)ccc1Br (stereo not drawn)	.	-11.5	.	.	i	.
O=[N+]([O-])c1ccc(N2CCN(CCO)CC2)cc1NCc1ccco1	-8.6%	-14.1	-62.6*	-8.4%	i	.
